Assay results taken from the supplement of paper PMC12808144.
A number with no mark means an inactive call.

What follows are compounds tested on Mel-DCC-11 (assay: cell viability relative to DMSO control (fraction of DMSO control); higher = less cytotoxic, active = 0.5 or less). Conditions: 1 µM; 120 h.
Summary of the method: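 Three cell types were screened against 315 approved anti-cancer drugs from TargetMol, acoustically pre-spotted in 384-well plates at 1 µM in duplicate over 120 h: NHEM-hTERT immortalized melanocytes (2500/well), patient-derived Mel-DCC-11 and its resistant subline Mel-DCC-11-R (both 1500/well), all in 40 µl per well. The subline was tested alone and with 8 µM of its selecting drug. Viability, measured by luminescence, was normalised to vehicle controls and averaged across duplicates, with ATPlite 1step as the readout.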
Compound `O=NN(CCCl)C(=O)NC1CCCCC1` [Lomustine] has a cell viability of 1.33. `Cc1nc(Nc2ncc(C(=O)Nc3c(C)cccc3Cl)s2)cc(N2CCN(CCO)CC2)n1` [Dasatinib] gave a cell viability of 1.25. `O=C(O)C1CSCN1` (configuration not stated) [Thioproline] gave a cell viability of 1.09. Work on `CCCCc1nc2cc(/C=C/C(=O)NO)ccc2n1CCN(CC)CC` [Pracinostat] yielded a cell viability of 1.1. Compound `COc1cc([C@@H]2c3cc4c(cc3[C@@H](O[C@@H]3O[C@@H]5CO[C@@H](C)O[C@H]5[C@H](O)[C@H]3O)C3COC(=O)C32)OCO4)cc(OC)c1O` (some centres not stated) [Etoposide] has a cell viability of 1.4. `Nc1c2ccccc2nc2ccccc12` [Aminacrine] gave a cell viability of 1.43. `O=C(/C=C/c1cccc(S(=O)(=O)Nc2ccccc2)c1)NO` [Belinostat] was tested, and the cell viability was 1.03. `COC(=O)N[C@@H](C)CNc1nccc(-c2cn(C(C)C)nc2-c2cc(Cl)cc(NS(C)(=O)=O)c2F)n1` [Encorafenib] was tested, and the cell viability was 0.236 (active). `CCc1cn([C@H]2C[C@H](O)[C@@H](CO)O2)c(=O)[nH]c1=O` [Edoxudine] was tested, and the cell viability was 0.621. `Nc1nc(Cl)nc2c1ncn2[C@H]1C[C@H](O)[C@@H](CO)O1` [Cladribine] was tested, and the cell viability was 0.402 (active). `COc1cc([C@H]2Oc3cc([C@H]4Oc5cc(O)cc(O)c5C(=O)[C@@H]4O)ccc3O[C@@H]2CO)ccc1O` [Silibinin] was tested, and the cell viability was 0.939. In the case of `CC1=C(/C=C/C(C)=C/C=C/C(C)=C/C(=O)O)C(C)(C)CCC1` [Tretinoin], the cell viability is reported as 1.5.
